Screening results from PubChem BioAssay.
Hits are enriched below; roughly 6% of the tested compounds scored in any of these assays.
DRD3 agonist = D3 dopamine receptor (human) agonism | D3R DiscoveRx beta-arrestin cells, luminescence, 90 min | max activation, % | 0.58% of 410,000 active | AID 652048; in the data active = max activation above about 30%
Target sequence (P35462 whole entry, looked up): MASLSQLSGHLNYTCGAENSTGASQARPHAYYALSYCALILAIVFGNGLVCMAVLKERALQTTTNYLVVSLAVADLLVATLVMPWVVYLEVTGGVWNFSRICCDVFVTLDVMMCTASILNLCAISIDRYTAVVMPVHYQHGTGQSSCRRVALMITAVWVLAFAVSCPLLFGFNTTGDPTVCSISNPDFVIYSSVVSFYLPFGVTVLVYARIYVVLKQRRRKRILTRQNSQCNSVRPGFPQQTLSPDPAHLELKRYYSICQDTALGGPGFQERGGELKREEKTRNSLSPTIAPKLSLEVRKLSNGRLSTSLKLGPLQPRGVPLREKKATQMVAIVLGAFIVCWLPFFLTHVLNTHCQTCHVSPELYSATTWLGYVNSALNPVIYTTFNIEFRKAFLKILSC
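Agonist mode: compounds and dopamine controls were applied to plated cells for 90 min at 37 degrees C after an overnight attachment at 1500 cells/well. Luminescent read-out followed 30 - 60 minutes at room temperature with DiscoveRx detection reagent.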
D1 antag = antagonists of human D1 dopamine receptor | HEK293 TREx D1 cells, calcium flux, dopamine EC80; active compounds read low | 3.2% of 360,000 active | activity change, negative = inhibition, % at 10 µM | P21728; in the data active = activity change below about -30%
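Antagonism measured as reduced calcium response to an EC80 dopamine addition following 180 s compound pre-read; cells were inducible HEK293 Trex D1 plated overnight at 30 C, read kinetically at 1 cycle/sec.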
D1 ag = human D1 receptor agonism; HEK293 T-REx D1 cells, calcium flux, agonist mode; activation, % at 2 µM; 1% of 360,000 active; in the data active = activation above about 30%
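Inducible HEK293 T-REx D1 cells, force-coupled to calcium signalling, were plated at 4000 cells/well with tetracycline and held overnight at 30 C. After no-wash calcium dye loading, compound-evoked calcium rise over 180 s flagged agonists.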
D1 PAM = human D1 dopamine receptor positive modulation | P21728 | potentiation, % at 10 µM | HEK293 TREx D1 cells, calcium flux, dopamine EC20 potentiation | 0.036% of 360,000 active; in the data active = potentiation above about 30%
DRD3 antagonist = blocks the human D3 dopamine receptor. P35462. D3R cells, DiscoveRx beta-arrestin luminescence, antagonist mode; active compounds read low. 2.5% of 360,000 active. AID 652054. max response, negative = inhibition, %; in the data active = max response below about -50%; inconclusive = no clear call, values can overlap the other calls
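Cells expressing the human receptor were seeded at 1500 cells/well, incubated overnight at 37 degrees C in 5% CO2, then exposed to library compounds with dopamine controls for 90 minutes at 37 degrees C before luminescent detection.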
Of the large screens only hits and unclear results are named; the others gave an inactive call; ! = repeats disagree.

CCCN1C(=O)/C(=C/c2ccc(N3CCOCC3)cc2)NC1=S	D1 ag 132
Cc1ccc(NC(=O)CN2CCCCCC2)cc1[N+](=O)[O-]	none
CCOC(=O)c1ccc(NC(=S)N(CCCN2CCCC2)Cc2cccs2)cc1	none
CCC(CC)C1C(C#N)=C(N)SC(N)=C1C#N	DRD3 antagonist -60
CCC1Oc2ccccc2N(CC(=O)NCCC2=CCCCC2)C1=O (stereo unspecified)	D1 antag -34
COc1ccccc1CNC(=O)c1nccnc1CO	none
O=C(O)c1cc2ccccc2c(Cc2c(O)c(C(=O)O)cc3ccccc23)c1O	none (no result: D1 antag, D1 ag, D1 PAM, DRD3 antagonist)
Cc1cc2c(cc1S(=O)(=O)CCC(=O)NC1CCCCC1C)OCC(=O)N2 (stereo unspecified)	none
COC(=O)CN1C(=S)N(c2ccc(F)cc2)C(=O)C1CC(=O)Nc1ccc(F)cc1 (stereo unspecified)	D1 antag -51, DRD3 antagonist inconclusive
CCN(CC)C(=O)C1=C(C)N(Cc2ccc(OC)cc2)C(=O)C(CC(=O)NCC2CCCCC2)C1 (stereo unspecified)	none (no result: D1 antag, D1 ag, D1 PAM)
CCOc1ccc(OCCNC(=O)c2ccc3c(c2)nnn3CC)cc1	DRD3 antagonist inconclusive (no result: D1 antag, D1 ag, D1 PAM)
Clc1ccc(SCc2cc(N3CCOCC3)nc(-c3ccccn3)n2)cc1	DRD3 antagonist -53
COC(=O)c1ccc[n+](CCc2c[nH]c3ccccc23)c1	DRD3 antagonist inconclusive (no result: D1 antag, D1 ag, D1 PAM)
O=C(CCC(=O)Nc1ccc(Br)cc1)N/N=C/c1cc([N+](=O)[O-])ccc1O	DRD3 antagonist -59
S=C(NCC1CCCO1)NC1CC1 (stereo unspecified)	none
C/C(=N\Nc1ccc(Cl)cc1)c1c(O)cc(C)oc1=O	none
CCn1cnc2c1c(=O)n(Cc1cccc(Br)c1)c(=O)n2Cc1ccccc1	DRD3 agonist 35.0
O=C1C=C(Nc2ccccc2)C(=O)c2ccccc21	none
Oc1ccccc1C=NNC(=S)NC1CC2C=CC1C2 (stereo unspecified)	none (no result: D1 antag, D1 ag, D1 PAM)
O=C(NNC1=Nc2cccc3cccc1c23)c1ccc(Br)cc1	DRD3 antagonist -97
CCC(=O)NC(c1cccs1)c1cc(Br)c2cccnc2c1O (stereo unspecified)	none (no result: DRD3 agonist, DRD3 antagonist)
COc1ccc(CCNC(=O)COC(=O)CSc2ccc([N+](=O)[O-])cc2)cc1OC	D1 antag -45
CC1CCCN(CC(=O)Nc2ccc(S(=O)(=O)N3C(C)CCCC3C)cc2)C1 (stereo unspecified)	DRD3 antagonist -51 (no result: D1 antag, D1 ag, D1 PAM)
OC(COCc1ccccc1)CN1CCN(c2ccccc2F)CC1 (stereo unspecified)	DRD3 agonist 51
COc1ccc(N=Cc2sc(O)c3ccccc23)cc1	D1 antag -82, D1 ag 544, DRD3 antagonist inconclusive
COc1ccc(C(O)(CC(C)C)C(CN2CCOCC2)c2ccccc2)cc1 (stereo unspecified)	DRD3 agonist 88.3
O=c1c(-c2cccc3ccccc23)[n+]([O-])c2ccccc2n1O	DRD3 antagonist -53
COC(=O)[C@H]1CCCN1C(=O)Nc1cccc(Oc2c(F)c(F)c(F)c(F)c2F)c1	D1 antag -31
CCOc1cc(CNCCc2ccc(S(N)(=O)=O)cc2)cc(Cl)c1OCc1ccccc1	D1 ag 34
CS(=O)(=O)c1ccc2nc(NC(=O)Nc3cccc(Cl)c3)sc2c1	D1 ag 34.4
NC(=O)c1ccc(N2CCN(S(=O)(=O)c3ccccc3)CC2)c([N+](=O)[O-])c1	D1 antag -40
NS(=O)(=O)c1ccc(CCNc2nc(CN3CCOCC3)nc3sc4c(c23)CCC4)cc1	none
O=C(NCc1ccc2c(c1)OCO2)c1c(-c2ccccc2)sc2ccccc12	DRD3 agonist 67.3 (no result: D1 antag, D1 ag, D1 PAM)
CN1CCc2c(c3ccccc3n2Cc2ccccc2)C1	DRD3 antagonist -91!
Oc1ccc(C=NNC(=S)Nc2ccc(F)cc2)c(O)c1	DRD3 agonist 33.0 (no result: D1 antag, D1 ag, D1 PAM)
CC12CCC3C(CCC4CC(O)CCC43C)C1CC(O)C2 (stereo unspecified)	DRD3 agonist 31 (no result: D1 antag, D1 ag, D1 PAM)
CCc1cc2cccc(C)c2nc1SCC(=O)N1CCN(C(=O)c2ccco2)CC1	DRD3 agonist 41
CCSc1nc(C)c(C(C)=O)cc1C#N	none
COc1cc(NC(=O)c2cc(OC)c(OC)c(OC)c2)ccc1NC(=O)c1cccs1	none
CC(C)(C)c1ccc(S(=O)(=O)NCCc2ccncc2)cc1	D1 antag -95
C[C@@]12CCC[C@H]1[C@@H]1CC[C@H]3C[C@@H](O)CC[C@]3(C)[C@H]1CC2	none (no result: D1 antag, D1 ag, D1 PAM, DRD3 antagonist)
COc1ccc(NC(=O)CN(C)C(=O)c2cccc(S(=O)(=O)Nc3ccc(F)cc3)c2)cc1	none
COc1cc(O)c(C(CCN2CCN(c3ccccc3)CC2)c2ccc3c(c2)OCO3)c(OC)c1 (stereo unspecified)	D1 antag -76, DRD3 antagonist -108
COc1ccccc1CNC(=O)c1cnc2sc(N3CCCCC3)nn2c1=O	none (no result: DRD3 antagonist)
Cc1ccsc1C(=O)N(C)CC(=O)N(CC(C)C)c1c(N)n(CC(C)C)c(=O)[nH]c1=O	none
CNC(=S)N(CCCO)Cc1cc2cc3c(cc2[nH]c1=O)OCO3	none
Cn1c2ccccc2c(=O)c2ccc(-c3ccc4c(c3)OCO4)cc21	D1 antag -48
CCCn1c(C(C)Nc2nc(-c3cccc(Br)c3)cs2)nc2ccccc21 (stereo unspecified)	DRD3 agonist 31
CN1CCN(C2Cc3ccccc3Sc3cc(C(F)(F)F)ccc32)CC1 (stereo unspecified)	DRD3 antagonist -96 (no result: D1 antag, D1 ag, D1 PAM)
O=C(CN1CCc2ccccc2C1)Nc1ccccc1N1CCCCCC1	DRD3 antagonist -54
Cc1nc(C(=O)NNC(=O)c2ccccc2)c(C(F)(F)F)o1	none
O=C(Cn1ccn(-c2ccc(F)cc2)c(=O)c1=O)Nc1ccccc1C(F)(F)F	none (no result: DRD3 antagonist)
Cc1ccc(CCNC(=O)c2cc3c(=O)n(C)c4ccccc4c3n2C)cc1	none (no result: DRD3 antagonist)
COc1cccc(C2CC(c3cccc(Br)c3)n3ncnc3N2)c1 (stereo unspecified)	D1 antag -57
COc1ccc(C2=NN(C(=O)CSc3nccn3C)C(c3ccco3)C2)cc1 (stereo unspecified)	none (no result: D1 antag, D1 ag, D1 PAM)
COc1ccc(C(CNC(=O)COc2cc(C)cc(C)c2)N2CCCCC2)cc1 (stereo unspecified)	none (no result: DRD3 antagonist)
Cc1nnc(NC(=O)c2ccco2)s1	D1 antag -52
CC(NC(=O)CN1C(=O)NC2(CCc3ccccc32)C1=O)c1ccc2c(c1)OCCO2 (stereo unspecified)	D1 antag -42
CCN1C(=O)[C@@H]2[C@@H](c3ccc(-c4ccc(F)cc4)c(OC)c3)N3CCCC[C@@]3(C(=O)OC)[C@@H]2C1=O	DRD3 agonist 33
FC(F)(F)c1ccc(NC(=S)NC2CCCCC2)cc1	D1 antag -43.9
